Laboratory results: paper PMC7862700, “An all-to-all approach to the identification of sequence-specific readers for epigenetic DNA modifications on cytosine”

Legend:
Assay in all cases: DAPPL (digital affinity profiling via proximity ligation, sequencing); 10 mM Tris-HCl pH 7.5, 50 mM NaCl, 1 mM DTT, 4% glycerol, room temperature, 30 min; GST-TFs on glutathione beads, 16-mer random dsDNA library, 0.1% formaldehyde crosslink after washing; high values mean tight binding
FLI1 = molecular target: T1, FLI1 (Homo sapiens, UniProt Q01543 1-452); details: protein: recombinant; tags: N-terminal GST; dsDNA, one strand shown
T1 sequence: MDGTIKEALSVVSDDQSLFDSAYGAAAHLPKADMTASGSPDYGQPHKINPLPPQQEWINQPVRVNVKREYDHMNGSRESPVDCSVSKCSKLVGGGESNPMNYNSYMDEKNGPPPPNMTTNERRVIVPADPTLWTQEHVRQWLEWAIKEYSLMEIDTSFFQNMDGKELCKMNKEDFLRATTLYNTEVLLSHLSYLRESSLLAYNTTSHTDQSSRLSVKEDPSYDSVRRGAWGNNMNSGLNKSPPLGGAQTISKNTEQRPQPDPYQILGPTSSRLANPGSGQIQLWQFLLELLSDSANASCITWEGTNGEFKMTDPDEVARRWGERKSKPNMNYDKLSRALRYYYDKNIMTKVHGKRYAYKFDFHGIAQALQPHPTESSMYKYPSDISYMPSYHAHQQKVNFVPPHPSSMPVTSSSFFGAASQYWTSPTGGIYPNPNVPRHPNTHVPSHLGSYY
Outline: (§1)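 Human transcription factors were made in yeast as GST fusions, captured on glutathione beads and barcoded with DNA. With a tag-only sample included, the pool was incubated with 200 nmole of a random double-stranded 16-mer DNA library in Tris/NaCl/DTT/glycerol buffer at room temperature for 30 min, then crosslinked with 0.1% formaldehyde after washing, ligated by proximity, amplified and sequenced. For binding signal, each hexamer's read frequency for a factor is divided by its frequency for the tag-only sample.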

ELK1 = molecular target: T2, ELK1 (Homo sapiens, UniProt P19419 1-428); details: protein: recombinant; tags: N-terminal GST; dsDNA, one strand shown
T2 sequence: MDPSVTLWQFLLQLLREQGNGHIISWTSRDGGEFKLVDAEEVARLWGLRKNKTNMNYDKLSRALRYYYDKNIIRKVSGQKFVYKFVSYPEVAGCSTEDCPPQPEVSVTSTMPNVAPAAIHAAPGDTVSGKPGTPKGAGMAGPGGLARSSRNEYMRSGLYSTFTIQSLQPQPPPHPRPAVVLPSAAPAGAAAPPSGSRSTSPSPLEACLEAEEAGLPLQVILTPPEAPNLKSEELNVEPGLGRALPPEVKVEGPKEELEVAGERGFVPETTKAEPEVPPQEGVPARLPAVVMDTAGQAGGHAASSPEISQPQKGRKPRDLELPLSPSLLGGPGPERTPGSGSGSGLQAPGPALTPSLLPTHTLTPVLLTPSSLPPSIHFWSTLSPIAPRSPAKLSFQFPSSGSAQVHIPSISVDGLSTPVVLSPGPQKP
Outline: as §1

GABPA = molecular target: T3, GABPA (Homo sapiens, UniProt Q06546 1-454); details: protein: recombinant; tags: N-terminal GST; dsDNA, one strand shown
T3 sequence: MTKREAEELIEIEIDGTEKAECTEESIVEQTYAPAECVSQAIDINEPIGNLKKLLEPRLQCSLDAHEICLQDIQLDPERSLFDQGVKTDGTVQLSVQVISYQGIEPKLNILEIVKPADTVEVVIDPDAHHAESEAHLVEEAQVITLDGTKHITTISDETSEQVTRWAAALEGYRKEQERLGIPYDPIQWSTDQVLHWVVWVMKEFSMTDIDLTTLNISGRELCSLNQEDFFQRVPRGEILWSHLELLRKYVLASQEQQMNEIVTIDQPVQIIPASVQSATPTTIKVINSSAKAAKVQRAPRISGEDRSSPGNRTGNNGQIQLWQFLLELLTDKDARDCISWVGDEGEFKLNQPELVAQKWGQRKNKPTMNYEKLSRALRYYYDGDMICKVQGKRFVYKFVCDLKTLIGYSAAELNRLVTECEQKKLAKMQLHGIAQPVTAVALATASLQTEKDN
Outline: as §1

ELF1 = ELF1 (Homo sapiens, UniProt P32519 1-619); details: protein: recombinant; tags: N-terminal GST; dsDNA, one strand shown
Sequence of ELF1 (P32519 whole entry): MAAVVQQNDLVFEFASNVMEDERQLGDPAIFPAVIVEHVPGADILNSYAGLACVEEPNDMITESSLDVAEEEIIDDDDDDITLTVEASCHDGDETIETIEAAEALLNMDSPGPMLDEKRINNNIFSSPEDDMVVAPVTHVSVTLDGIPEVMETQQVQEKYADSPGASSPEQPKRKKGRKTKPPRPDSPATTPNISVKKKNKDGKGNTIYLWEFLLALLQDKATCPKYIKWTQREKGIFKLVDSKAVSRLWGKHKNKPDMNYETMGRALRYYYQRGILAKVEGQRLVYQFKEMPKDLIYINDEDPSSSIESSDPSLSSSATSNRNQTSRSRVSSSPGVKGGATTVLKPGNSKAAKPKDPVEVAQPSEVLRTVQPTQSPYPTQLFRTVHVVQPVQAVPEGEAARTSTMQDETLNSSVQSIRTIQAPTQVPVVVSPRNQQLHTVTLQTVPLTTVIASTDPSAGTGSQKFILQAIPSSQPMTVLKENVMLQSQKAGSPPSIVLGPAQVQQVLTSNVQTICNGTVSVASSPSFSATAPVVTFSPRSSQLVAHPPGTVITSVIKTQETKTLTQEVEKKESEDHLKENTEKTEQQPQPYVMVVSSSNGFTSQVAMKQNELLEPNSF
Outline: as §1

EHF = molecular target: T4, EHF (Homo sapiens, UniProt Q9NZC4 1-300); details: protein: recombinant; tags: N-terminal GST; dsDNA, one strand shown
T4 sequence: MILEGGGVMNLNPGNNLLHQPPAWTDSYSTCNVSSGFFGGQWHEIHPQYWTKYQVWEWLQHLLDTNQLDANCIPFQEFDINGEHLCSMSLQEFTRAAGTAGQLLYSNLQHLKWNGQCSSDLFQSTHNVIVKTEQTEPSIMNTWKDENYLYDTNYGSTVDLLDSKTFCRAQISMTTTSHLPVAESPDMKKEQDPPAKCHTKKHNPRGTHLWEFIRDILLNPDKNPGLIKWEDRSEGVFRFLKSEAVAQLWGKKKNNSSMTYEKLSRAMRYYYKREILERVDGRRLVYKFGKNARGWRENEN
Outline: as §1

SPIB = SPIB (Homo sapiens, UniProt Q01892 1-262); details: protein: recombinant; tags: N-terminal GST; dsDNA, one strand shown
Sequence of SPIB (Q01892 whole entry): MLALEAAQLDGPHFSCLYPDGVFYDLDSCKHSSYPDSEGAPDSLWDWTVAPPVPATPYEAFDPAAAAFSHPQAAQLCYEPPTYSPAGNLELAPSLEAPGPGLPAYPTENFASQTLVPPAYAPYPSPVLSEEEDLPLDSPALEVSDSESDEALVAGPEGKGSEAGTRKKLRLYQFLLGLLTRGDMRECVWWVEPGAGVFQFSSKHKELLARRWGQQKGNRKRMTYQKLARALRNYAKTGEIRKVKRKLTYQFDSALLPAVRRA
Outline: as §1

ELK3 = molecular target: T5, ELK3 (Homo sapiens, UniProt P41970 1-407); details: protein: recombinant; tags: N-terminal GST; dsDNA, one strand shown
T5 sequence: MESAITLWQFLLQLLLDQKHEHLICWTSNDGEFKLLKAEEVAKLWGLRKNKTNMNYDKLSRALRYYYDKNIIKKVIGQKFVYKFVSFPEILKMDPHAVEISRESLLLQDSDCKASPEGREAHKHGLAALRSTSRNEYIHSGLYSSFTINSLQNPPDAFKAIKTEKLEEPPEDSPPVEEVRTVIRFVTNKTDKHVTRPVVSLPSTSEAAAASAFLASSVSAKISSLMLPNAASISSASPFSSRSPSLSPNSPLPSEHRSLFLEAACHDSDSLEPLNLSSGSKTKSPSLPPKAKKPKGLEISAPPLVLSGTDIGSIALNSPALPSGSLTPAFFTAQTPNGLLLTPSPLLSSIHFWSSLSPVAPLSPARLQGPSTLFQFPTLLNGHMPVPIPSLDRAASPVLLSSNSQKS
Outline: as §1

FEV = molecular target: T6, FEV (Homo sapiens, UniProt Q99581 1-238); details: protein: recombinant; tags: N-terminal GST; dsDNA, one strand shown
T6 sequence: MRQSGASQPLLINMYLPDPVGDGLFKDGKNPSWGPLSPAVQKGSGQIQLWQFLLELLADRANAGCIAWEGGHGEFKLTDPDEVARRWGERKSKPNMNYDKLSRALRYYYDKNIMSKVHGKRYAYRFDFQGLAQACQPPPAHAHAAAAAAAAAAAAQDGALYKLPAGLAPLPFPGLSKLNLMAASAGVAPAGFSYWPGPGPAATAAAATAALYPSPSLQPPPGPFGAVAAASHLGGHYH
Outline: as §1

ETV5 = ETV5 (Homo sapiens, UniProt P41161 1-510); details: protein: recombinant; tags: N-terminal GST; dsDNA, one strand shown
Sequence of ETV5 (P41161 whole entry): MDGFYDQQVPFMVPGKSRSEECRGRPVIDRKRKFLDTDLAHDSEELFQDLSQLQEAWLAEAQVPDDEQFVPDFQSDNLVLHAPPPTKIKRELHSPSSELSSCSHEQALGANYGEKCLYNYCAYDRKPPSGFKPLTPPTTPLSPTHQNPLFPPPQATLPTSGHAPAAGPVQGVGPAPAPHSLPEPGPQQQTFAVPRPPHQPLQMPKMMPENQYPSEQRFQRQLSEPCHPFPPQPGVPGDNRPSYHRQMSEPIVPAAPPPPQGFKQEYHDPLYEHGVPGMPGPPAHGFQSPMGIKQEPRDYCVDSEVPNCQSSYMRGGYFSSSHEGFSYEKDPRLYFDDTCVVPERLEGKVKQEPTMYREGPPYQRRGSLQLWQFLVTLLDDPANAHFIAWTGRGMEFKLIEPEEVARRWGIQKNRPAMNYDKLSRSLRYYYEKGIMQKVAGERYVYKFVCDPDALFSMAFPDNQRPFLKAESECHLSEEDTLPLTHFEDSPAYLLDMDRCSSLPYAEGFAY
Outline: as §1

HSF1 = HSF1 (Homo sapiens, UniProt Q00613 1-529); details: protein: recombinant; tags: N-terminal GST; chain copies: 3; dsDNA, one strand shown
Sequence of HSF1 (Q00613 whole entry): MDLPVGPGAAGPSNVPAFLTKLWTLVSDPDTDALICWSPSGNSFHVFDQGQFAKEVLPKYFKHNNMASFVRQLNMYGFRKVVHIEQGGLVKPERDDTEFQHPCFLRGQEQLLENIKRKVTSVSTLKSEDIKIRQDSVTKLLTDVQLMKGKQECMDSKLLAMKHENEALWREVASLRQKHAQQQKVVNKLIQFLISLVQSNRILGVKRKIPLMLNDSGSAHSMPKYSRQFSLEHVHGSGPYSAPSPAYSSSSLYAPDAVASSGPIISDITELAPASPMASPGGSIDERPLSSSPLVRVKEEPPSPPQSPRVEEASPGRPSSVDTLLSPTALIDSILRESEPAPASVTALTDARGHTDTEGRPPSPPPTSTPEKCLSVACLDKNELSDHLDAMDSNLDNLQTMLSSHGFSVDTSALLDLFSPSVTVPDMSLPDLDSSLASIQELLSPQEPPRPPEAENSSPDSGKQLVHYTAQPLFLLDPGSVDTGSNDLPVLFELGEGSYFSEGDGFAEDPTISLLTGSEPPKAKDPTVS
Outline: as §1

SPIC = molecular target: T7, SPIC (Homo sapiens, UniProt Q8N5J4 1-248); details: protein: recombinant; tags: N-terminal GST; dsDNA, one strand shown
T7 sequence: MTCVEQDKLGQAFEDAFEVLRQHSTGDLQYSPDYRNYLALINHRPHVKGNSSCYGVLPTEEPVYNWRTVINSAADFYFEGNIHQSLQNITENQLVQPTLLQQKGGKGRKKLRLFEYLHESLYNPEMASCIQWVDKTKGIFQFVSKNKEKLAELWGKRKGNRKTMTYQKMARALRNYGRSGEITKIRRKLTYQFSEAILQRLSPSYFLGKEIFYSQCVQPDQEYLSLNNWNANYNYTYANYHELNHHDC
Outline: as §1

ELF4 = ELF4 (Homo sapiens, UniProt Q99607 1-663); details: protein: recombinant; tags: N-terminal GST; dsDNA, one strand shown
Sequence of ELF4 (Q99607 whole entry): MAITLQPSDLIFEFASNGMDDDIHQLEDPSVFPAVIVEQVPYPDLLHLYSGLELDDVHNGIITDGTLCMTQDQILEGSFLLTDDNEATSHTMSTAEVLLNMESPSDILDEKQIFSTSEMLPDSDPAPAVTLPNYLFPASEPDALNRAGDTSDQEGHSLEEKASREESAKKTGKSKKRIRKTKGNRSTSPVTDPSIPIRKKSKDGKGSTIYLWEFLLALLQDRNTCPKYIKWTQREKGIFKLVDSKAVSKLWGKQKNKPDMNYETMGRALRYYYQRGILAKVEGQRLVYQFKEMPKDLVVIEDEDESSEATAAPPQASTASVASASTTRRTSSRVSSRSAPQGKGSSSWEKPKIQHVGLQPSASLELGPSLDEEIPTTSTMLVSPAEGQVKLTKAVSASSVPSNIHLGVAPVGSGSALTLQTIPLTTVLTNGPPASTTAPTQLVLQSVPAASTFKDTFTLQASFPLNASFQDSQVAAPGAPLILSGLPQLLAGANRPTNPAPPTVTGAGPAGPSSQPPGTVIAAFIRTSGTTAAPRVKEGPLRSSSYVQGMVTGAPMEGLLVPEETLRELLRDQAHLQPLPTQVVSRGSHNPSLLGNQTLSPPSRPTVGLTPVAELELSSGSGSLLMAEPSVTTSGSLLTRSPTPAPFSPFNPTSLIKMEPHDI
Outline: as §1

ETV1 = ETV1 (Homo sapiens, UniProt P50549 1-477); details: protein: recombinant; tags: N-terminal GST; dsDNA, one strand shown
Sequence of ETV1 (P50549 whole entry): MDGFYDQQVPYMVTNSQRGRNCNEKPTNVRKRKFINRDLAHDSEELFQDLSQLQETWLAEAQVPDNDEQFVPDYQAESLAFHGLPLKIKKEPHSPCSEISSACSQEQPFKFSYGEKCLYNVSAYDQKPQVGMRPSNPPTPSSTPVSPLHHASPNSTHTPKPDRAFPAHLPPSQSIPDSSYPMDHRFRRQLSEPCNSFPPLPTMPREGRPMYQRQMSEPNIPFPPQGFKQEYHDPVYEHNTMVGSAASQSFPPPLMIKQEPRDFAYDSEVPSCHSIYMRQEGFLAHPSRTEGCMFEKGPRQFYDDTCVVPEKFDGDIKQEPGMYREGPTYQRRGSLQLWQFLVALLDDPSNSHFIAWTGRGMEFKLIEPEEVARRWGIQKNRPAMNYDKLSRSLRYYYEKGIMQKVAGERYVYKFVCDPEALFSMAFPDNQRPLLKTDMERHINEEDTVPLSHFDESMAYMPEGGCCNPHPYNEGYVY
Outline: as §1

ERG = molecular target: T8, ERG (Homo sapiens, UniProt P11308 1-479); details: protein: recombinant; tags: N-terminal GST; dsDNA, one strand shown
T8 sequence: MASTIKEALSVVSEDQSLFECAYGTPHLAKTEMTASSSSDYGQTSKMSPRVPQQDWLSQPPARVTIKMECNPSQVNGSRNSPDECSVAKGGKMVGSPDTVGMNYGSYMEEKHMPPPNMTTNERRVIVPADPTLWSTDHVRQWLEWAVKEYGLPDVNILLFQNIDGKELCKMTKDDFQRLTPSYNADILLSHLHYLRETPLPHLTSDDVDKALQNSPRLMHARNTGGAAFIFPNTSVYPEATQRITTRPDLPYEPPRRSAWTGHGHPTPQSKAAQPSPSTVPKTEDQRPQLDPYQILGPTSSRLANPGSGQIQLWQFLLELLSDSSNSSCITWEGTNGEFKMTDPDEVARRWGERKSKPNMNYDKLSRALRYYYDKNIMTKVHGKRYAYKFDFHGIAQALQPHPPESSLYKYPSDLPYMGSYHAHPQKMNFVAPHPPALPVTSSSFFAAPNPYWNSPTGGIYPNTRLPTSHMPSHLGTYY
Outline: as §1

SPI1 = SPI1 (Homo sapiens, UniProt P17947 1-270); details: protein: recombinant; tags: N-terminal GST; dsDNA, one strand shown
Outline: as §1

ETV2 = molecular target: T9, ETV2 (Homo sapiens, UniProt O00321 1-342); details: protein: recombinant; tags: N-terminal GST; dsDNA, one strand shown
T9 sequence: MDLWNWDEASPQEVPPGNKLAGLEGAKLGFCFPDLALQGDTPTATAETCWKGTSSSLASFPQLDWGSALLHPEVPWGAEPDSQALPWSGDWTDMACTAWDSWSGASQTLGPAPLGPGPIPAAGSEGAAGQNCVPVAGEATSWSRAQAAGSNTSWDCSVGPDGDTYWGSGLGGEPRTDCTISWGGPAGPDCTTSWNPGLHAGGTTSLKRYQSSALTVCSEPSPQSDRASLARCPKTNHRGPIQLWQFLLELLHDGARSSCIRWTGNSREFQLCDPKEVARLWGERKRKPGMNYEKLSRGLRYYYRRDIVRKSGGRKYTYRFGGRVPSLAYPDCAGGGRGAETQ
Outline: as §1

ELF3 = molecular target: T10, ELF3 (Homo sapiens, UniProt P78545 1-371); details: protein: recombinant; tags: N-terminal GST; dsDNA, one strand shown
T10 sequence: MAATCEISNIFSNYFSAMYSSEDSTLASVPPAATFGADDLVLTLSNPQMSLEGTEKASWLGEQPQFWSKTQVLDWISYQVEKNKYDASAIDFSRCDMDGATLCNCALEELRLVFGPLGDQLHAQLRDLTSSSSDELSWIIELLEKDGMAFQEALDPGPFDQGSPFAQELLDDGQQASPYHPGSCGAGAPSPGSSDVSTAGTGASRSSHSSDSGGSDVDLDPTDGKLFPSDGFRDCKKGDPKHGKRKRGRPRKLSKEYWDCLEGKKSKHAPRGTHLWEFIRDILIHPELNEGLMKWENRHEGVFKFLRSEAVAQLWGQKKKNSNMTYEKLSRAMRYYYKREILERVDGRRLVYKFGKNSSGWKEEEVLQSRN
Outline: as §1

Sequence | binding signal (FLI1) | binding signal (ELK1) | binding signal (GABPA) | binding signal (ELF1) | binding signal (EHF) | binding signal (SPIB) | binding signal (ELK3) | binding signal (FEV) | binding signal (ETV5) | binding signal (HSF1) | binding signal (SPIC) | binding signal (ELF4) | binding signal (ETV1) | binding signal (ERG) | binding signal (SPI1) | binding signal (ETV2) | binding signal (ELF3)
CTCGTG | 1.19 fold enrichment (6-mer frequency, TF over GST control) | 1.09 fold enrichment (6-mer frequency, TF over GST control) | 1.28 fold enrichment (6-mer frequency, TF over GST control) | 1.16 fold enrichment (6-mer frequency, TF over GST control) | 1.07 fold enrichment (6-mer frequency, TF over GST control) | 1.05 fold enrichment (6-mer frequency, TF over GST control) | 1.11 fold enrichment (6-mer frequency, TF over GST control) | 1.05 fold enrichment (6-mer frequency, TF over GST control) | 1.03 fold enrichment (6-mer frequency, TF over GST control) | 1.18 fold enrichment (6-mer frequency, TF over GST control) | 1.03 fold enrichment (6-mer frequency, TF over GST control) | 1.21 fold enrichment (6-mer frequency, TF over GST control) | 1.18 fold enrichment (6-mer frequency, TF over GST control) | – | – | – | –
AAACGA | 1.07 fold enrichment (6-mer frequency, TF over GST control) | 1.14 fold enrichment (6-mer frequency, TF over GST control) | 1.17 fold enrichment (6-mer frequency, TF over GST control) | 1.08 fold enrichment (6-mer frequency, TF over GST control) | 1.04 fold enrichment (6-mer frequency, TF over GST control) | 1 fold enrichment (6-mer frequency, TF over GST control) | 1.14 fold enrichment (6-mer frequency, TF over GST control) | 1.09 fold enrichment (6-mer frequency, TF over GST control) | 1.1 fold enrichment (6-mer frequency, TF over GST control) | 1.09 fold enrichment (6-mer frequency, TF over GST control) | 1.02 fold enrichment (6-mer frequency, TF over GST control) | 1.08 fold enrichment (6-mer frequency, TF over GST control) | 1.03 fold enrichment (6-mer frequency, TF over GST control) | 1.11 fold enrichment (6-mer frequency, TF over GST control) | 1.1 fold enrichment (6-mer frequency, TF over GST control) | 1.1 fold enrichment (6-mer frequency, TF over GST control) | 1.11 fold enrichment (6-mer frequency, TF over GST control)
